Bioassay records: PubChem, National Center for Advancing Translational Sciences (NCATS)
HT1080NT lethal = qHTS for induction of synthetic lethality in tumor cells producing 2HG: qHTS for the HT-1080-NT fibrosarcoma cell line. AID 686970, 2013. HT-1080-NT fibrosarcoma viability, CellTiter-Glo ATP luminescence, 48 h. Potency, µM (top dose mostly 46.1 µM), inactives show at the top dose activity, negative = less viability, actives largely listed as cytotoxic. 360,000 tested, 1.6% active;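 further: NT is the 2HG producing partner of a matched IDH1 knockdown line; potency means the concentration at half of the fitted maximal effect; 0% = DMSO-treated cells and -100% = media-only wells without cells; nearly all actives have a fitted effect of over 55% in size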
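Read-out is CellTiter-Glo luminescence after 10 minutes at room temperature, following 48 hours' compound treatment of HT-1080-NT cells (750 cells/well, RPMI, 5% FBS, 37 degrees C).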
TDP1 cell noCPT = qHTS for Inhibitors of human tyrosyl-DNA phosphodiesterase 1 (TDP1): qHTS in cells in absence of CPT; Potency, µM (series often up to 46.2 µM), without a hit: at the top dose activity change, negative = growth inhibition, actives largely listed as inhibitors; DT40 Tdp1-/- hTDP1 cells, no CPT, ATP luminescence, 48 h; AID 686978, 2013; 420,000 tested, 15% active; further: potency means the concentration at half of the fitted maximal effect; nearly all actives have a fitted effect of over 55% in size
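No-CPT arm: Tdp1-/-;hTDP1 DT40 cells (400/well) plus compounds, incubated ≥48 hr at 37 °C. Readout CellTiter-Glo luminescence.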
DT40 TDP1 CPT = qHTS for Inhibitors of human tyrosyl-DNA phosphodiesterase 1 (TDP1): qHTS in cells in presence of CPT; 420,000 tested, 12% active; chicken DT40 Tdp1-/-;hTDP1 cells + 20 nM CPT, ATP luminescence, 48 h; Potency, µM (titrated, usually from 46.2 µM), for the others: top-dose activity change, negative = growth inhibition, usual class: inhibitors; AID 686979, 2013; further: potency means the concentration at half of the fitted maximal effect; nearly all actives have a fitted effect of over 55% in size
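Cell growth measured by CellTiter-Glo luminescence after a minimum 48 h, 37 C compound exposure with 20 nM CPT in Tdp1-knockout DT40 cells stably expressing hTDP1, seeded 400/well; qHTS titration format.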
IL1B secr inh = qHTS for Inhibitors of Inflammasome Signaling: IL-1-beta AlphaLISA Primary Screen; THP-1 LPS/ATP IL-1B secretion, AlphaLISA, 16 h; active compounds read low; activity change, % at 57.5 µM; 360,000 tested, 4.7% active; in the data active means activity change below about -50%; inconclusive means mostly about -30% to -49%
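Secreted IL-1B measured by AlphaLISA bead assay after 16 h compound exposure of THP-1 cells; compounds (final up to 57.5 uM) added 1 h before LPS (250 ng/mL) and ATP (1.25 mM) stimulation; lower signal means less secretion.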
HT1080 IDH1KD tx = qHTS for induction of synthetic lethality in tumor cells producing 2HG: qHTS for the HT-1080-IDH1KD cell line; Potency, µM (titrated, usually from 46.1 µM), without a hit: at the top dose activity, negative = toxicity, actives largely listed as cytotoxic; 360,000 tested, 2% active; HT-1080 IDH1 knockdown viability, ATP luminescence, 48 h; AID 686971, 2013;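 further: potency means the concentration at half of the fitted maximal effect; 0% = DMSO wells and -100% = cell-free medium wells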
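After a 2 h attachment period, IDH1KD HT-1080 cells took pin-transferred compound for 48 h at 37 °C; ATP-based luminescence after 10 min room-temperature reagent incubation reported viability.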
* = called active by the depositor; ? = inconclusive; . = not tested or not shown. Compounds with a hit are over-represented: about 19% of the library has one in this group of screens. Unless noted, the call rests on the fitted dose curve; in most records, active means well fitted curve in the direction sought with a large enough effect; inconclusive means small, poorly fitted or top-dose-only effect, or another doubt; inactive means no such curve, though single readings can be large; an effect the other way counts as inactive or inconclusive. Unless noted, on the % scale 0 is the no-effect control and ±100 the full control effect.

SMILES | HT1080NT lethal | TDP1 cell noCPT | DT40 TDP1 CPT | IL1B secr inh | HT1080 IDH1KD tx
COC(=O)[C@@]12C[C@@H](CC(=O)N3CCCC3)C(=O)N(Cc3ccc4c(c3)OCO4)C1=CCC(C)(C)C2 | 5.1% | ? | ? | -23.7 | 2.9%
C[C@H](CO)N1C[C@H](C)[C@@H](CN(C)S(=O)(=O)c2cccc(C#N)c2)OCc2cn(nn2)CCCC1=O | 2.7% | -25.7% | 8.1% | 12.6 | 12.1%
CC1(C)CCC[C@]2(C)[C@H]3CC(=O)O[C@]3(C)CC[C@@H]12 | 3.6% | -26.1% | 6.9% | 3.3 | -0.3%
Cc1ccc(C=C2C=C(c3ccccc3)OC2=O)cc1 | -1.3% | 25.9µM* | ? | -19.0 | 7.8%
CN(C)c1ccc(N=Nc2ccccc2C(=O)OCC(=O)N(C)c2ccccc2)cc1 | -0.5% | ? | 20.6µM* | -3.1 | 1.1%
Cc1cnc([N+](=O)[O-])n1CCOC(=O)NC(=O)c1ccc(F)cc1 | 0.6% | 3.8% | 14.6% | 33.8 | 9.7%
Cn1c(=O)n(C)c2cc(S(=O)(=O)NCCc3ccccc3)ccc21 | -2.0% | 23.1µM* | 23.1µM* | 18.3 | -12.2%
O=C(N/N=C/c1cccs1)C1COc2ccccc2O1 (centres undefined) | ? | 16.4µM* | ? | 20.2 | ?
COC(=O)[C@H](NC(=O)c1cc(-c2ccccc2)nc2ccccc12)c1ccccc1 | -4.0% | -25.3% | ? | -23.2 | -4.5%
O=C(Nc1nc2ccc(Cl)cc2s1)c1ccc(N2CCCCC2)c([N+](=O)[O-])c1 | -1.0% | 20.6µM* | 16.4µM* | ? | 2.9%
COc1ccccc1NC(=S)N(CCN1CCOCC1)Cc1ccccc1F | 1.4% | ? | -0.9% | -10.0 | -4.3%
CCN(CCO)c1nc(SC)nc2c1sc1nc(-c3ccco3)c3c(c12)CCC3 | -5.6% | 6.6% | -2.1% | 18.8 | -0.3%
COc1cccc(C(C(=O)NC2CCCC2)N2CCN(c3cc(C)nc4ccccc34)CC2)c1OC (centres undefined) | -11.3% | 20.6µM* | 23.1µM* | -19.8 | -3.9%
C#Cc1ccc([C@@H]2C=C(C(=O)Nc3ccccc3)O[C@H](OCC)[C@H]2CCCO)cc1 | -3.1% | 13µM* | 16.4µM* | ? | -11.3%
CCc1ccc(OCCCCn2c(CCNC(=O)C3CCCCC3)nc3ccccc32)cc1 | . | 10µM* | 7.08µM* | . | .
COc1ccc(CCN2C(=O)c3[nH]nc(-c4ccccc4O)c3C2c2ccc(OC)c(OC)c2)cc1 (centres undefined) | . | ? | -118.9% | . | .
O=C(CSc1nc(-c2ccccc2)nc2c1Cc1ccccc1O2)N1CCCCC1 | . | 11.6µM* | 10.3µM* | . | .
COc1ccc2c(c1)C(=O)N(Cc1ccccc1)C(=O)C2(C)C | -5.2% | -29.9% | -2.0% | -14.7 | -9.2%
CCCC(=O)N1CCN(c2ccc(NC(=O)c3ccc(N4CCCC4)c([N+](=O)[O-])c3)cc2Cl)CC1 | 28.1% | 7.31µM* | 18.4µM* | 50.7 | 14.3%
O=C(Nc1ccccc1)O[C@@H]1C[C@H]2CCC(=O)N3CC[C@@H](C1)[C@@H]23 | . | 11.2µM* | ? | . | .
